The text below walks through data of PMC7862700, “An all-to-all approach to the identification of sequence-specific readers for epigenetic DNA modifications on cytosine”.

Assay in all cases: DAPPL (digital affinity profiling via proximity ligation, sequencing); 10 mM Tris-HCl pH 7.5, 50 mM NaCl, 1 mM DTT, 4% glycerol, room temperature, 30 min; GST-TFs on glutathione beads, 16-mer random dsDNA library, 0.1% formaldehyde crosslink after washing; high values mean tight binding
Common to all, as to details: protein: recombinant; tags: N-terminal GST; dsDNA, one strand shown

The target in one test is T1, ERF (Homo sapiens, UniProt P50548 1-548).
T1 sequence: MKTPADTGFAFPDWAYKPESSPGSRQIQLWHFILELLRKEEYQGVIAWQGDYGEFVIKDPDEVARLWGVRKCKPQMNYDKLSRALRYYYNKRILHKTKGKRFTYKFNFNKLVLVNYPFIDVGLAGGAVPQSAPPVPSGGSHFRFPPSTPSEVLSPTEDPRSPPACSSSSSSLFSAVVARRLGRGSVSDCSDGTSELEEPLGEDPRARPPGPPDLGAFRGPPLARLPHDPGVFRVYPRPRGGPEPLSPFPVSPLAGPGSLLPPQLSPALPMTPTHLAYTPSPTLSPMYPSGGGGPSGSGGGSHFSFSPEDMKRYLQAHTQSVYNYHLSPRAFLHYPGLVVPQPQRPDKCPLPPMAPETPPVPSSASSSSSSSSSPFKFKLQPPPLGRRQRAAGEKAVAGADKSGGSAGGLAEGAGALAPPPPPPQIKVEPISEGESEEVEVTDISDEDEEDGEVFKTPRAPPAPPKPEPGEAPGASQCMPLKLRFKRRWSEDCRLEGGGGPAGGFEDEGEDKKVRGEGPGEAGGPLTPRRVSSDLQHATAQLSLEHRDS
Summed up: (§1)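 Binding signal is each hexamer's read frequency for a factor divided by its frequency in the tag-only sample. The factors were GST-fused human transcription factors from yeast, captured on glutathione beads, DNA-barcoded and pooled with that sample. Pools were incubated with 200 nmole of a random double-stranded 16-mer DNA library in Tris/NaCl/DTT/glycerol buffer at room temperature for 30 min, then washed, crosslinked with 0.1% formaldehyde, proximity-ligated with BsaI/T4 ligase (1 h, 37 °C), PCR-amplified and sequenced on an Illumina NextSeq500.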

Another test has as its target T2, ETV3L (Homo sapiens, UniProt Q6ZN32 1-361).
T2 sequence: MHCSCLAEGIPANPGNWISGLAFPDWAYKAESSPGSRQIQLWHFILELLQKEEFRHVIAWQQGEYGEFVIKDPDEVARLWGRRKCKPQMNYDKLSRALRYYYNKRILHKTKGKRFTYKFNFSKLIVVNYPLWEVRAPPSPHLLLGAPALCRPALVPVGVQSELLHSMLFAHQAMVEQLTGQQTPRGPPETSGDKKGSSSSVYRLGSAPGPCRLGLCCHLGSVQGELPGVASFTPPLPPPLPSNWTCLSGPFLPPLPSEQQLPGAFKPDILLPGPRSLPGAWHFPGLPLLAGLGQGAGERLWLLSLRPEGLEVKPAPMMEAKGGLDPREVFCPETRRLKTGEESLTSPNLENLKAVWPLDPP
In outline:
as §1

For a further test, the target named is T3, ETS2 (Homo sapiens, UniProt P15036 1-469).
T3 sequence: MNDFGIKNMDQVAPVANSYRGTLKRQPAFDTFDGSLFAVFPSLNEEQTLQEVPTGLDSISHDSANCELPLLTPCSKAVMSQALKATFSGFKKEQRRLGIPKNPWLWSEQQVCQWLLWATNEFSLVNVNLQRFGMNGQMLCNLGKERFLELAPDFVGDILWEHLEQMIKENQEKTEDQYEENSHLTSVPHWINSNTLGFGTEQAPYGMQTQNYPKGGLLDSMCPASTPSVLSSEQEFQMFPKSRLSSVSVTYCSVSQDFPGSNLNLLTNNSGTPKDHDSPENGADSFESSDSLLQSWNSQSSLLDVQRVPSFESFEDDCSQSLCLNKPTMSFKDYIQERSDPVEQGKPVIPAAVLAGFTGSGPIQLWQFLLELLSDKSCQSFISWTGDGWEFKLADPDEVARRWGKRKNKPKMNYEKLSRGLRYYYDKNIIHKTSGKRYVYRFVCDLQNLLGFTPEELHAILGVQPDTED
Summed up:
as §1

The target of a further test is T4, SPDEF (Homo sapiens, UniProt O95238 1-335).
T4 sequence: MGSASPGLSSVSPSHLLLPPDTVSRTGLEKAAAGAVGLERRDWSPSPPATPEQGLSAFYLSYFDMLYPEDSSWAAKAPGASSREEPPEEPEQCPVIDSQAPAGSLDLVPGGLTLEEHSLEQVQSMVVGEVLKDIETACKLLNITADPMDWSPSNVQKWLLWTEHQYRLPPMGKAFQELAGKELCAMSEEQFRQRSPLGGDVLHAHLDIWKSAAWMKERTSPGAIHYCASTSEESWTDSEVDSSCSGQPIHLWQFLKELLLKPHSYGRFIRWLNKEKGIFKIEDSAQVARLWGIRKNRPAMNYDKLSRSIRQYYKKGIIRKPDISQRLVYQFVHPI
In outline: as §1

A further test concerns the target T5, ETV7 (Homo sapiens, UniProt Q9Y603 1-341).
T5 sequence: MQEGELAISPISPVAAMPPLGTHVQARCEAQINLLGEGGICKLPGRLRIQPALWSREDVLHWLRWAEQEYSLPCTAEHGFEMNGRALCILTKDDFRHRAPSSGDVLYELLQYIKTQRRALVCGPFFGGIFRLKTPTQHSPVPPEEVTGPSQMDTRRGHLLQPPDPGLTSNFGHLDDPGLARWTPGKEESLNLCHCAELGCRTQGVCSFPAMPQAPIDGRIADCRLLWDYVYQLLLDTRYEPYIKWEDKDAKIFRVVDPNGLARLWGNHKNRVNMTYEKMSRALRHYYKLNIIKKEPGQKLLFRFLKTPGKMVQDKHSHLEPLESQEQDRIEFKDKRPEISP
Summed up: as §1

Another test addresses T6, ELF5 (Homo sapiens, UniProt Q9UKW6-2 1-255).
T6 sequence: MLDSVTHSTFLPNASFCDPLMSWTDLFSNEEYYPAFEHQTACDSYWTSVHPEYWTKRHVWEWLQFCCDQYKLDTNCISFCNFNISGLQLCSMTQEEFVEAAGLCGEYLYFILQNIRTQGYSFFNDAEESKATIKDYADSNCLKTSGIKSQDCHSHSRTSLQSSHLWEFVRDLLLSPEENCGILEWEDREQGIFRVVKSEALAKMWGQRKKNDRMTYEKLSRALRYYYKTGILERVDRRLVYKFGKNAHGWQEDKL
Summed up: as §1

The target in a further test is T7, ETV3 (Homo sapiens, UniProt P41162-2 1-143).
T7 sequence: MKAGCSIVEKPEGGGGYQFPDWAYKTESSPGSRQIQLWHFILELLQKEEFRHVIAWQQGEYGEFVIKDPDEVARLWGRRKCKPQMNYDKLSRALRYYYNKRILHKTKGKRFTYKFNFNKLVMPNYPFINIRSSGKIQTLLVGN
In outline: as §1

For the next test, the target named is ETV6 (Homo sapiens, UniProt P41212 1-452). Summed up:
as §1

ETV6, sequence (P41212 whole entry): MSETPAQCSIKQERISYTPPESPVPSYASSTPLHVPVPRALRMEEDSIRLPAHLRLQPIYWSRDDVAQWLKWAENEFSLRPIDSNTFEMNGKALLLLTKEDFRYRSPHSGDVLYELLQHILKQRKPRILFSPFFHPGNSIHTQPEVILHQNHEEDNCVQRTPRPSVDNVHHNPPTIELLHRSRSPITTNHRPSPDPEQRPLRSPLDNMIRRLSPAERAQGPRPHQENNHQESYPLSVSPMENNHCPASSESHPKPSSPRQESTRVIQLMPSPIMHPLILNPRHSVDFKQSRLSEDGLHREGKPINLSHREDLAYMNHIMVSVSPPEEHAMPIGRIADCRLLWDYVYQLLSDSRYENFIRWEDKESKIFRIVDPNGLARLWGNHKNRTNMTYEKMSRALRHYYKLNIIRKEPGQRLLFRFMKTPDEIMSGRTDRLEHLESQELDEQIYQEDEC

In the case of ACGGAA, the binding signal with ERF is 1.53 fold enrichment (6-mer frequency, TF over GST control); with ETV3L, 1.73 fold enrichment (6-mer frequency, TF over GST control); in the test with ETS2 it was 1.86 fold enrichment (6-mer frequency, TF over GST control); in the test with SPDEF, 1.78 fold enrichment (6-mer frequency, TF over GST control); in the test with ETV7, 1.57 fold enrichment (6-mer frequency, TF over GST control); with ELF5, 2.24 fold enrichment (6-mer frequency, TF over GST control). Moreover, the binding signal in the test with ETV3 was 1.93 fold enrichment (6-mer frequency, TF over GST control); with ETV6, 2.14 fold enrichment (6-mer frequency, TF over GST control).

For GTATTC, the binding signal in the test with ERF was 1.29 fold enrichment (6-mer frequency, TF over GST control); in the test with ETV3L, 1.25 fold enrichment (6-mer frequency, TF over GST control); with ETS2 it was 1.33 fold enrichment (6-mer frequency, TF over GST control); with SPDEF, 1.21 fold enrichment (6-mer frequency, TF over GST control); in the test with ETV7, 1.34 fold enrichment (6-mer frequency, TF over GST control); with ELF5, 1.31 fold enrichment (6-mer frequency, TF over GST control). Moreover, the binding signal in the test with ETV3 was 1.34 fold enrichment (6-mer frequency, TF over GST control); with ETV6 it was 1.28 fold enrichment (6-mer frequency, TF over GST control).

As for CCCACC, the binding signal was 1.16 fold enrichment (6-mer frequency, TF over GST control) with ERF; 1.05 fold enrichment (6-mer frequency, TF over GST control) in the test with ETV3L; 1.02 fold enrichment (6-mer frequency, TF over GST control) in the test with ETS2; 1.12 fold enrichment (6-mer frequency, TF over GST control) with SPDEF; 1.08 fold enrichment (6-mer frequency, TF over GST control) in the test with ETV7; 1.15 fold enrichment (6-mer frequency, TF over GST control) with ELF5. Further, the binding signal was 1.06 fold enrichment (6-mer frequency, TF over GST control) in the test with ETV3 and 1.12 fold enrichment (6-mer frequency, TF over GST control) with ETV6.

As to AGCCTC, the binding signal in the test with ERF was 1.22 fold enrichment (6-mer frequency, TF over GST control); in the test with ETV3L it was 1.32 fold enrichment (6-mer frequency, TF over GST control); with ETS2 it was 1.3 fold enrichment (6-mer frequency, TF over GST control); in the test with SPDEF, 1.14 fold enrichment (6-mer frequency, TF over GST control); in the test with ETV7 it was 1.31 fold enrichment (6-mer frequency, TF over GST control); with ELF5, 1.16 fold enrichment (6-mer frequency, TF over GST control). Moreover, the binding signal with ETV3 was 1.15 fold enrichment (6-mer frequency, TF over GST control); with ETV6, 1.18 fold enrichment (6-mer frequency, TF over GST control).

With ACCCTG, the binding signal was 1.04 fold enrichment (6-mer frequency, TF over GST control) in the test with ERF; 1.05 fold enrichment (6-mer frequency, TF over GST control) in the test with ETV3L; 1.01 fold enrichment (6-mer frequency, TF over GST control) with ETS2; 1.03 fold enrichment (6-mer frequency, TF over GST control) in the test with SPDEF; 1.04 fold enrichment (6-mer frequency, TF over GST control) with ETV7; 1.03 fold enrichment (6-mer frequency, TF over GST control) in the test with ELF5. Besides, the binding signal with ETV3 is 1.13 fold enrichment (6-mer frequency, TF over GST control); with ETV6, 1.07 fold enrichment (6-mer frequency, TF over GST control).

CCCCTT: the binding signal with ERF was 1.53 fold enrichment (6-mer frequency, TF over GST control); with ETV3L, 1.47 fold enrichment (6-mer frequency, TF over GST control); with ETS2 it was 1.51 fold enrichment (6-mer frequency, TF over GST control); in the test with SPDEF, 1.5 fold enrichment (6-mer frequency, TF over GST control); with ETV7, 1.56 fold enrichment (6-mer frequency, TF over GST control); with ELF5, 1.64 fold enrichment (6-mer frequency, TF over GST control). Besides, the binding signal is 1.51 fold enrichment (6-mer frequency, TF over GST control) with ETV3 and 1.51 fold enrichment (6-mer frequency, TF over GST control) with ETV6.

Take GTTTTG: the binding signal is 1.25 fold enrichment (6-mer frequency, TF over GST control) in the test with ERF; 1.16 fold enrichment (6-mer frequency, TF over GST control) with ETV3L; 1.1 fold enrichment (6-mer frequency, TF over GST control) in the test with ETS2; 1.24 fold enrichment (6-mer frequency, TF over GST control) in the test with SPDEF; 1.13 fold enrichment (6-mer frequency, TF over GST control) with ETV7; 1.13 fold enrichment (6-mer frequency, TF over GST control) with ELF5. Further, the binding signal with ETV3 was 1.13 fold enrichment (6-mer frequency, TF over GST control); with ETV6 it was 1.15 fold enrichment (6-mer frequency, TF over GST control).
